# In PubChem BioAssay AID1851 (National Center for Advancing Translational Sciences (NCATS), 2009):
# Hit rate of the full screen: of about 16,000 compounds, about 4,000 (25%) were called active. Not shown: some 26% with an inconclusive outcome. Calls come from the whole dose curve; as a rule, active = well fitted curve in the direction sought with a large enough effect; inconclusive = small, poorly fitted or top-dose-only effect, or effect the other way; inactive = no such curve, though single readings can be large or run the other way. The list is a sample of the results.
# Biological target: Cytochrome P450 2C9 (Homo sapiens) (UniProt P11712)
# Sequence (P11712 whole entry, looked up): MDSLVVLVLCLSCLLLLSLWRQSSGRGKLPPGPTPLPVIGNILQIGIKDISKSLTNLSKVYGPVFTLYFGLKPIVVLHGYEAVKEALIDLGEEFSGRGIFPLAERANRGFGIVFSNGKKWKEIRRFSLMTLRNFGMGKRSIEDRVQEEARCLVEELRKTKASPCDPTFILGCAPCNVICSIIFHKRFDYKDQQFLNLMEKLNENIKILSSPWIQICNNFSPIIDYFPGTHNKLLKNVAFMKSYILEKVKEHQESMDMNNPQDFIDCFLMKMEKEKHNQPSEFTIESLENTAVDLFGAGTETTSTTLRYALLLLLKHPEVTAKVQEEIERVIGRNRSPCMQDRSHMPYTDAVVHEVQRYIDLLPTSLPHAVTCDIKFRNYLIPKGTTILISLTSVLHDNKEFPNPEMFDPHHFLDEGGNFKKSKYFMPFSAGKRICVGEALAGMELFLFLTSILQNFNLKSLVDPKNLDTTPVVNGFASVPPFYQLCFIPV
# Test: Cytochrome panel assay with activity outcomes
# Conditions: recombinant CYP, pro-luciferin dealkylation, luminescence, p450-cyp2c9; series mostly up to 57.1 µM
# % is set by controls: 0 for no effect and ±100 for the full control effect.
Structure (SMILES),"activity, negative = inhibition",AC50
COc1c(O)ccc2c1CN1CCc3cc4c(cc3[C@@H]1C2)OCO4,1.47% [at 11.4 µM] (inactive),–
O=C(c1ccccc1)c1ccc(OCCn2cnc3ccccc3c2=O)cc1,–,2.82 µM (active)
O=C(Nc1ccc(Cl)cc1)c1cnc(-c2ccccc2)nc1-c1ccccc1,–,0.794 µM (active)
Cc1ccccc1OCCNc1ccc(C(F)(F)F)cc1[N+](=O)[O-],–,3.55 µM (active)
CCc1cc2c(nc1CC)CCN(CC/C(C)=N/OC[C@@H](O)[C@@H]1O[C@@H]3OC(C)(C)O[C@@H]3[C@H]1O)C2,-13.5% [at 11.4 µM] (inactive),–
C[C@H](C(=O)O)c1cccc(Oc2ccccc2)c1,-0.647% [at 25.6 µM] (inactive),–
CCCCN(C)S(=O)(=O)c1ccc(C(=O)Nc2nnc(CSC)o2)cc1,–,0.794 µM (active)
Cc1[nH]nc(N2CCCCCC2)c1[N+](=O)[O-],–,17.8 µM (active)
Cc1cnc(CNc2cc(-c3cccc(C#N)c3)ncn2)cn1,19.4% [at 2.29 µM] (inactive),–
O=C1C2=CC[C@H]3C(=O)N(c4cccc(Oc5ccccc5)c4)C(=O)[C@@H]3[C@@H]2[C@H](O)[C@@H]2O[C@H]12,4.88% [at 11.4 µM] (inactive),–
c1cc(-c2sc(-c3ccncc3)c(-c3ccncc3)c2-c2ccncc2)ccn1,–,2 µM (active)
COC(=O)[C@@]1(Cc2ccc(OC)cc2)[C@@H]2C(=CC(=O)[C@H]2CC(=O)C(=O)N2CCCC2)CN1C(=O)c1ccccc1,–,10 µM (active)
CCC1(C)Cc2c(sc3nnn(CC(=O)Nc4cccc5ccccc45)c(=O)c23)CO1 (stereo unspecified),–,7.94 µM (active)
CCCS(=O)(=O)N1CCCC(C(=O)NCCCOCC)C1 (stereo unspecified),–,inactive
COc1ccc(-c2nc3cnc(N4CCN(C)CC4)nc3n(C3CC3)c2=O)cc1,–,inactive
Nc1[nH]nc2nc3ccccc3nc12,–,2 µM (active)
N#CC(CC(=O)O)=C(c1ccccc1)c1ccccc1,-16.4% [at 11.4 µM] (inactive),–
Cc1ccc(C(C2C(=O)CC(C)(C)CC2=O)C2C(=O)CC(C)(C)CC2=O)s1,–,28.2 µM (active)
CC(C)(C)NC(=O)CSc1nnc(Cc2ccc3c(c2)OCO3)n1C1CCCCC1,–,inactive
O=C(Nc1cccc(C(=O)Nc2ccc(S(=O)(=O)O)c3cc(S(=O)(=O)O)cc(S(=O)(=O)O)c23)c1)Nc1cccc(C(=O)Nc2ccc(S(=O)(=O)O)c3cc(S(=O)(=O)O)cc(S(=O)(=O)O)c23)c1,–,inactive
Cc1noc(C)c1C(=O)N1CCC2(CCCN(Cc3ccccc3)C2)CC1,–,inactive

Structure (SMILES),"activity, negative = inhibition",AC50
C[C@@H]1CCN=C(N)S1,–,inactive
COc1cccc(Cn2nnc3c(=O)[nH]c(C4CCCN(C(=O)c5ccccc5Cl)C4)nc32)c1 (stereo unspecified),–,5.01 µM (active)
CCOC(=O)c1c(O)[nH]c(=O)c(CC)c1C,4.97% [at 11.4 µM] (inactive),–
CCN1C(=O)[C@H]2[C@H]3[C@H](O)[C@H](O)C/C(=N/OCC(C)C)[C@@H]3CC[C@@H]2C1=O,28.3% [at 11.4 µM] (inactive),–
C[N+]1(C)CCO[C@](O)(c2ccccc2)C1,3.31% [at 11.4 µM] (inactive),–
CCS(=O)(=O)N1CCN(c2c(Cl)cccc2[N+](=O)[O-])CC1,–,11.2 µM (active)
Fc1ccc(Cn2c(SCc3ccc(F)c(F)c3)nnc2C(F)(F)F)cc1,–,15.8 µM (active)
CCN(CC)S(=O)(=O)c1ccc(C(=O)NC2=C(C(=O)OC)SCC2)cc1,–,2 µM (active)
CCOC(=O)C1=C(C)NC(=O)N[C@@H]1c1coc2cc(C)cc(C)c2c1=O,-14.5% [at 11.4 µM] (inactive),–
COc1ccc(NC(=O)N2CC[C@@]3(CCCN(C(=O)c4cccc(F)c4)C3)C2)cc1,–,inactive
COCCNc1nc(-c2ccccc2C(F)(F)F)nc2ccccc12,-9.26% [at 2.29 µM] (inactive),–
CN1CCN(c2ncncc2-c2ccccc2Cl)CC1,-9.71% [at 2.29 µM] (inactive),–
CC(NC(=O)OCc1ccccc1)C(=O)NCC1CCCO1 (stereo unspecified),–,inactive
CCOC(=O)CSc1nnc(NC(=O)c2cccc(S(=O)(=O)N3CCCCCC3)c2)s1,–,1 µM (active)
Cc1ccc(C(C)C)n1C(=O)OC(C)(C)C,0.745% [at 11.4 µM] (inactive),–
COc1cc(-c2nnc(SC/C=C/c3ccccc3)n2N)cc(OC)c1OC,–,inactive
O=C(CCCc1ccccn1)c1ccccc1,-17.1% [at 11.4 µM] (inactive),–
CCOC(=O)c1cccc(NC(=O)COc2ccc([N+](=O)[O-])cc2)c1,–,14.1 µM (active)
Cc1nc(N=Nc2cc(S(=O)(=O)O)ccc2S(=O)(=O)O)c(COP(=O)(O)O)c(C=O)c1O,–,inactive
Cc1cc(O)c(C(C)C)cc1C1(c2cc(C(C)C)c(O)cc2C)OC(=O)c2ccccc21,–,0.316 µM (active)
CCN1/C(=C/c2ccc3cccc(C)c3[n+]2CC)Sc2ccccc21,–,inactive

Structure (SMILES),"activity, negative = inhibition",AC50
O=C(/C(=C/c1ccc(Cl)cc1)c1nc2ccccc2[nH]1)c1ccccc1,–,0.631 µM (active)
Cc1ncn(-c2ccccc2O)c1C,9.91% [at 11.4 µM] (inactive),–
CNc1ncncc1-c1ccccc1C(F)(F)F,4.51% [at 2.29 µM] (inactive),–
Fc1ccc(-c2ccnc3nc(N4CCOCC4)nn23)cc1,–,inactive
Cc1onc(-c2ccccc2)c1C(=O)NCCc1c[nH]c2ccccc12,–,3.98 µM (active)
COc1ccc(C[C@@H]2c3cc(OC)c(OC)cc3CC[N@+]2(C)CCC(=O)OCCCCCOC(=O)CC[N@@+]2(C)CCc3cc(OC)c(OC)cc3[C@H]2Cc2ccc(OC)c(OC)c2)cc1OC,–,inactive
N#Cc1cccc(-c2nccc(NCc3cccs3)n2)c1,5.43% [at 2.29 µM] (inactive),–
COC(=O)[C@@]1(Cc2ccc(F)cc2)[C@H]2c3cc(C(=O)N4CCCC4)n(CCc4ccc(O)c(O)c4)c3C[C@H]2CN1C(=O)c1ccccc1,–,3.16 µM (active)
O=C(CCCCC(=O)Nc1c(I)cc(I)c(C(=O)O)c1I)Nc1c(I)cc(I)c(C(=O)O)c1I,-4.35% [at 25.6 µM] (inactive),–
C[C@H](N)C(=O)O,–,inactive
CNC(=O)Oc1ccc2c(c1)[C@@]1(C)CCN(C)[C@@H]1N2C,–,inactive
COCCCNCC(=O)c1c(N)n(Cc2ccccc2)c(=O)n(C)c1=O,–,inactive
COc1ccc(NC(C)=O)cc1NC(=O)CN1CCN(C2c3ccccc3-c3ccccc32)CC1,–,10 µM (active)
CCN(CC)CCNC(=O)c1cc(Br)c(N)cc1OC,–,inactive
COCCCN1C(=O)C(=O)/C(=C(/O)c2ccc(OC)cc2C)C1c1cccnc1 (stereo unspecified),–,inactive
C[C@H]1NC(=O)NC1=O,–,inactive
COc1cc(CN2CCCCC2)cc2cc(C(=O)O)c(=O)oc12,15.6% [at 11.4 µM] (inactive),–
COC(=O)N1CCC2(CCCN(Cc3ccc(C#N)cc3)C2)CC1,–,12.6 µM (active)
CC(N)=O,–,inactive
